From PubChem
HEK cytotox: cytotoxic compounds in HEK 293 cells; actives 6.6% (n = 94,000); HEK 293 viability, ATP luminescence (CellTiter-Glo), 48-72 h; AID 1345083; Potency, µM (series often up to 115 µM), without a hit: at the top dose activity change, negative = cytotoxicity, actives largely listed as inhibitors; note: potency is the fitted concentration of half-maximal effect; % is set by controls: 0 for no effect and ±100 for the full control effect; nearly all actives have a fitted effect of over 60% in size
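HEK 293 cells seeded at 250 cells/well were exposed to compound for 48 or 72 hr at 37 degree Celsius. Viability taken as ATP content by CellTiter-Glo luminescence.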
GPT2 inhibitor: inhibitors of human GPT2 alanine aminotransferase; Potency, µM (doses to about 57.7 µM), for inactives: at the top dose activity change, negative = inhibition, usual class: inhibitors; Q8TD30; actives 0.25% (n = 100,000); AID 1671188; Recombinant GPT2, coupled pyruvate oxidase/HRP Amplex Red fluorescence; note: potency is the fitted concentration of half-maximal effect; % is set by controls: 0 for no effect and ±100 for the full control effect; nearly all actives have a fitted effect of over 60% in size
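Recombinant GPT2 (10ng/uL) with 250uM a-KG and 2mM L-alanine, 30 min at room temperature, in HEPES pH 7.5 buffer. Pyruvate detected by pyruvate oxidase/HRP/Amplex Red fluorescence after 30 min in the dark; AOA (50uM) as positive control.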
3T3 cytotox: NIH 3T3 cell cytotoxicity | NIH 3T3 viability, CellTiter-Glo ATP luminescence, 48-72 h | Potency, µM (series often up to 96.7 µM), without a hit: at the highest dose activity change, negative = cytotoxicity, usual class: inhibitors | actives 4.3% (n = 94,000) | AID 1345082; note: potency is the fitted concentration of half-maximal effect; % is set by controls: 0 for no effect and ±100 for the full control effect; nearly all actives have a fitted effect of over 55% in size
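Luminescent ATP readout (CellTiter-Glo, 10 min RT) after 48 or 72 hr compound exposure of NIH 3T3 cells seeded at 400 cells/well in 1536-well format; quantitative HTS.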
Luciferase inh: blocks purified firefly luciferase enzyme activity; P08659; purified P. pyralis luciferase, luminescence, biochemical; actives 2.5% (n = 76,000); Potency, µM (series often up to 115 µM), actives largely listed as inhibitors; note: potency is the fitted concentration of half-maximal effect; % is set by controls: 0 for no effect and ±100 for the full control effect; nearly all actives have a fitted effect of over 65% in size
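Inhibitors were tested against purified firefly luciferase in a biochemical, low-substrate format (both substrates at 10uM) and luminescence measured with a CCD imager.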
NPR1 antag: antagonists of human natriuretic peptide receptor Npr1; P16066; HEK293 hNpr1 GloSensor cGMP, ANP-stimulated luminescence; Potency, µM (doses to about 46.3 µM), without a hit: top-dose activity change, negative = inhibition, hits mostly inhibitors; actives 1.6% (n = 76,000); calls by dose curve; note: potency is the fitted concentration of half-maximal effect; % is set by controls: 0 for no effect and ±100 for the full control effect; nearly all actives have a fitted effect of over 60% in size
Target sequence (P16066 whole entry, looked up): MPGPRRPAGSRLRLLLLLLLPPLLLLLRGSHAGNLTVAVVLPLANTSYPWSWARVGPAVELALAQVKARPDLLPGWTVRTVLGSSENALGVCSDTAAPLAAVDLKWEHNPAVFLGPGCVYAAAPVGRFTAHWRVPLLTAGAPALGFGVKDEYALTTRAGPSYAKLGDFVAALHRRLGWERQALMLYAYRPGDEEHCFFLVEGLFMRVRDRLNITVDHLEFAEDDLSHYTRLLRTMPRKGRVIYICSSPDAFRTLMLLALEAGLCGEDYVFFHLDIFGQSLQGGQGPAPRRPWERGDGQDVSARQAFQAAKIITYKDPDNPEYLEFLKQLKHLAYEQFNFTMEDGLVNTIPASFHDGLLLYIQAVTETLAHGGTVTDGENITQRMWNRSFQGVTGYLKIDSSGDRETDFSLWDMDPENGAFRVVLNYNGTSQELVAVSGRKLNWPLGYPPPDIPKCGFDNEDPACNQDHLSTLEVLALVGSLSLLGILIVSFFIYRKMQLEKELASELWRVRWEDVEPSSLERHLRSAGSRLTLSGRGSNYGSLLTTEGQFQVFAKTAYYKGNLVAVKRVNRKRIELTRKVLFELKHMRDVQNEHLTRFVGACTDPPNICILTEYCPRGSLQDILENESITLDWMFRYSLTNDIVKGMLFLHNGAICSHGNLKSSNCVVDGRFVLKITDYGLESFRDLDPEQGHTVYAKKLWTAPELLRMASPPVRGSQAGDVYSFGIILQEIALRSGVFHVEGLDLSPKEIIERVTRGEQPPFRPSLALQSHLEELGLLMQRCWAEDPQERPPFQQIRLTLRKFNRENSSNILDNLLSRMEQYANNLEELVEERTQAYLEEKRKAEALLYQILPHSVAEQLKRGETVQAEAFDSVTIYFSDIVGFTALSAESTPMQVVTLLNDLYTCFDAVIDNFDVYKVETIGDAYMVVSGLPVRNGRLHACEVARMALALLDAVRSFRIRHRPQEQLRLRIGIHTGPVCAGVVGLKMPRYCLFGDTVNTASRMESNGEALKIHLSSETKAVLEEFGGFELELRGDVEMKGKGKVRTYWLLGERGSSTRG
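Compound pre-incubated 30 min at room temperature on GloSensor-loaded HEK293 cells stably carrying hNpr1 and the pGS-40F cGMP biosensor. Stimulation uses hNppA at 0.1 nM final; luminescence is taken at baseline and 20 min post-agonist.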
Npr1 antag conf: confirmation of human Npr1 natriuretic peptide receptor antagonists | shares compounds with NPR1 antag | HEK293 hNpr1 cGMP GloSensor luminescence, ANP-stimulated | Potency, µM (top dose mostly 57.6 µM), for the others: at the top dose activity change, negative = inhibition, actives largely listed as inhibitors | actives 76% (n = 1,400); calls by dose curve; note: potency is the fitted concentration of half-maximal effect; nearly all actives have a fitted effect of over 70% in size
NPR2 antag: antagonizes human Npr2, subtype selectivity check; shares compounds with NPR1 antag; HEK293 hNpr2 GloSensor cGMP luminescence, CNP-stimulated; Potency, µM (titrated, usually from 57.6 µM), without a hit: at the top dose activity change, negative = inhibition, hits mostly inhibitors; actives 67% (n = 1,400); calls by dose curve; note: potency is the fitted concentration of half-maximal effect; nearly all actives have a fitted effect of over 70% in size
FLuc inh counter: counter-screen for Npr1 antagonists: firefly luciferase inhibitors; shares compounds with NPR1 antag; purified FLuc enzyme, luminescence, Km substrate; Potency, µM (top dose mostly 57.6 µM), without a hit: top-dose activity change, negative = inhibition, hits mostly inhibitors; actives 0.7% (n = 1,400); AID 1347047; note: potency is the fitted concentration of half-maximal effect; 0% is about no effect
GloSensor ctrl: reduces cGMP signal in GloSensor control cells; shares compounds with NPR1 antag; actives 69% (n = 1,400); HEK293 GloSensor cGMP, SNP-stimulated, luminescence; Potency, µM (top dose mostly 57.6 µM), for the others: top-dose activity change, negative = inhibition, usual class: inhibitors; calls by dose curve; note: potency is the fitted concentration of half-maximal effect; % is set by controls: 0 for no effect and ±100 for the full control effect; nearly all actives have a fitted effect of over 70% in size
GPT2 conf: human alanine aminotransferase 2 inhibition, confirmatory; Potency, µM, actives largely listed as inhibitors; AID 1671187; GPT2 enzyme, coupled Amplex Red pyruvate fluorescence; actives 90% (n = 95); shares compounds with GPT2 inhibitor
* hit, by the source's call; i = inactive; ? = inconclusive; · = no result shown; [ ] = dose if it differs, or a comment. Shown are actives, neighbours in structure and some others; about 10% of the full set was active somewhere. Unless noted, calls come from the whole dose curve; as a rule, active = well fitted curve in the direction sought with a large enough effect; inconclusive = small, poorly fitted or top-dose-only effect, or another doubt; inactive = no such curve, though single readings can be large; an effect the other way counts as inactive or inconclusive.

SMILES	HEK cytotox	GPT2 inhibitor	3T3 cytotox	Luciferase inh	NPR1 antag	GPT2 conf	others
Cn1cc(CN2CCNc3cnc(Nc4ccccc4)cc3C2)cn1	·	·	·	·	·	2.8*
COC(=O)[C@@H]1Cc2ncn(Cc3ccc(Cl)cc3)c2CN1C(=O)c1ccc(C(F)(F)F)cc1	?	-7%	?	i	-25%	·	Npr1 antag conf=?;NPR2 antag=-8%;FLuc inh counter=0%;GloSensor ctrl=?
CCN1CCN(Cc2ccc(NC(=O)Nc3ccc(Oc4cc(NC)ncn4)cc3)cc2C(F)(F)F)CC1	·	i	·	·	·	·
O=C(c1ccccc1)N1CCC2(CC1)N=C(c1ccc(Br)cc1)NO2	?	i	?	i	16µM*	·	Npr1 antag conf=27µM*;NPR2 antag=?;FLuc inh counter=1%;GloSensor ctrl=?
Clc1ccc2nc(N3CCC(NCCc4cccnc4)CC3)sc2c1	14µM*	-3%	18µM*	i	13µM*	·	Npr1 antag conf=24µM*;NPR2 antag=24µM*;FLuc inh counter=-28%;GloSensor ctrl=22µM*
COc1ccccc1CN1CCNc2cnc(Nc3ccccc3)cc2C1	89µM*	?	?	i	-1%[70.6 µM]	4.4*
Cc1cc2c(s1)Nc1ccccc1N=C2N1CCN(C)CC1	·	?	·	·	·	8.6*
Cc1cn2nc(C(=O)N3CCN(c4ccccn4)CC3)cc2c(N2CCCC2)n1	?	?	?	i	-1%	·
COc1ccccc1Nc1ccnc(N2CCC(NC(=O)NC3CCCC3)CC2)n1	?	-17%	?	·	·	·
N#Cc1cccnc1N1CCC(NC(=O)c2ccc3nccn3c2)CC1	?	-4%	-63%	i	11µM*	·	Npr1 antag conf=22µM*;NPR2 antag=24µM*;FLuc inh counter=2%;GloSensor ctrl=19µM*
Cc1ccc(CNC(=O)N2CCC(Cc3ccc(C(=O)NC4CC4)cc3)CC2)cc1	?	-10%	?	i	?	·	Npr1 antag conf=?;NPR2 antag=?;FLuc inh counter=0%;GloSensor ctrl=?
Cc1ccc(C(=O)N2CCN(c3cc(-c4ccccc4)[nH]n3)CC2)c(C)c1	?	i	45µM*	i	11µM*	·	Npr1 antag conf=24µM*;NPR2 antag=24µM*;FLuc inh counter=2%;GloSensor ctrl=22µM*
CN(C)c1ccc(C(=O)N2CCC3(CC2)N=C(c2ccc(Br)cc2)NO3)cc1	?	i	-17%	i	11µM*	·	Npr1 antag conf=19µM*;NPR2 antag=22µM*;FLuc inh counter=0%;GloSensor ctrl=15µM*
CN(Cc1ccc(F)cc1)C(=O)C(C)(C)C	i	2%[88.5 µM]	1%[174 µM]	i	16%[70.6 µM]	·
CCOC(=O)C1CCN(C(=O)c2nc3sccn3c2-c2ccncc2)CC1	i	i	-16%	·	·	·
O=C([C@H]1CCCN1C(=O)Cc1cccc(Cl)c1)N1CCCC(c2nc3ccncc3[nH]2)C1 (some centres undefined)	-3%	0%	-18%	·	·	·
COc1ccccc1-c1cc(C(=O)NCC(F)(F)F)nn2cnnc12	2%	i	-7%	·	·	·
O=C(c1cc2ccccc2[nH]1)N1CCN2CCS(=O)(=O)N(C3CC3)C(=O)C2C1 (centres undefined)	?	i	-24%	·	·	·
c1ccc(CN2CCNc3cc(Nc4ccc(N5CCOCC5)cc4)ncc3C2)cc1	89µM*	?	?	i	-11%[70.6 µM]	4.4*
O=C1CCC2(CCN(c3nc4ccccc4s3)CC2)CN1Cc1cccnc1	?	-26%	-25%	i	13µM*	·	Npr1 antag conf=17µM*;NPR2 antag=19µM*;FLuc inh counter=-5%;GloSensor ctrl=15µM*
COc1cccc(CN2CCNc3cnc(Nc4ccccc4)cc3C2)c1	89µM*	?	?	i	?	5*
OCC1CCCN(c2ccc(-c3nc(-c4cccc(C(F)(F)F)c4)no3)cn2)C1 (centres undefined)	-29%	-10%	?	i	14µM*	·	Npr1 antag conf=14µM*;NPR2 antag=17µM*;FLuc inh counter=?;GloSensor ctrl=17µM*
CCOc1ccc(C(=O)N2CCC[C@H]2c2nc(-c3ccccc3)no2)cc1	-14%	0%	?	i	-11%	·
Cc1oc2c(c1C(=O)N1CCN(c3ccccc3)CC1)CN(Cc1ccc(F)cc1)CC2	?	-2%	?	i	?	·
Clc1ccccc1Nc1cnc2ccc(N3CCOCC3)nn12	?	?	?	i	?	·
SMILES	HEK cytotox	GPT2 inhibitor	3T3 cytotox	Luciferase inh	NPR1 antag	GPT2 conf	others
O=C(O)[C@H]1O[C@H](Oc2cc3oc(-c4ccccc4)cc(=O)c3c(O)c2O)[C@H](O)[C@@H](O)[C@H]1O	·	3.4µM*	·	·	·	3.1*
COc1ccc(-c2cnc3[nH]cc(CC(=O)Nc4cccc(N(C)C)c4)c3c2)cc1	?	-43%[88.5 µM]	?	i	?	·	Npr1 antag conf=?;NPR2 antag=?;FLuc inh counter=-9%[86.2 µM];GloSensor ctrl=-25%[86.2 µM]
O=C(NCC1CC1)c1ccc2nccn2c1	i	2%[88.5 µM]	1%[174 µM]	·	·	·
CNS(=O)(=O)c1ccccc1Nc1nc(Nc2ccc(N3CCN(C)CC3)cc2OC)ncc1Br	·	?	·	·	·	2.7*
COc1ccc(N2CC3(C2)CN(c2ccccc2)C(=O)O3)cc1OC	?	?	-25%[138 µM]	i	-5%[70.6 µM]	?
COc1ccccc1-c1ccc(CN2CCCCC2C(=O)N2CCCC2)cc1 (centres undefined)	?	-9%	?	·	·	·
CC(C)[C@]1(O)CN(C(=O)Cn2[nH]c3ccccc3c2=O)C[C@H]1C	-6%	?	-2%	i	5%	4.3*
O=C(NC1CCCN(c2ccc3nnc(-c4ccccc4)n3n2)C1)c1cccc(Cl)c1 (centres undefined)	3%	·	-18%	·	·	·
